Source: the supplement of paper PMC6555819

Assays:
Test in all cases: PBM binding z-score (relative to random genomic background probes); higher = stronger binding; sequences stand for … in GC…GCGATTGACAGCGTAGAATGAAGG
[1] = system: RARb homodimer (NR concentration 270 nM)
Outline: (§1)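 Antibodies against each partner of ligand-free nuclear receptor dimers (one per run) detected binding on custom Agilent 4×180K protein-binding microarrays after 1 h incubation. The double-stranded probes had 34-nt variable regions carrying direct-repeat seeds, single-nucleotide variants, half-site ablations and random human genomic background sequences. Binding z-scores, from regression-normalized fluorescence, use the random background probes as reference.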

[2] = system: RARg:RXRa (NR concentration 270 nM, RXRa partner concentration 90 nM)
Outline: as §1

[3] = system: RARg homodimer (NR concentration 270 nM)
Outline: as §1

[4] = system: RXRa DBDmut IVT, anti-RXR (DBD mutation: RXRa K156A/R161A, NR concentration 90 nM)
Outline: as §1

[5] = system: RXRa homodimer (NR concentration 180 nM)
Outline: as §1

[6] = system: THRa:RXRa (NR concentration 90 nM, RXRa partner concentration 90 nM)
Outline: as §1

[7] = system: THRa homodimer (NR concentration 90 nM)
Outline: as §1

[8] = system: VDR homodimer (NR concentration 270 nM)
Outline: as §1

Sequence	PBM binding z-score [1]	PBM binding z-score [2]	PBM binding z-score [3]	PBM binding z-score [4]	PBM binding z-score [5]	PBM binding z-score [6]	PBM binding z-score [7]	PBM binding z-score [8]
CTCGAAAGGTCGGTTGATGTGAGTATACGGATAA	1.8	2.39	2.37	0.767	1.96	2.01	-0.0197	0.986
CCGACTGAGGCAAAGGTTACCATACTCAGTACGA	1.76	1.73	1.29	0.393	2.61	1.54	0.023	-0.216
TCATATAGGTAAAGGGTGAAAGTCGGTGTGGTAA	1.59	1.09	0.514	1.84	2.24	1.19	0.771	0.649
CAAACTAAGTCAAGGTCAAAGTCGGTTTGTGCCA	4.04	4.35	4.17	2.72	4.85	4	3.38	4.09
ATCGAAAGGTGGAAGGTGAGTATACCCACCCGAA	0.363	0.767	0.717	-1.21	1.12	0.406	-0.497	0.146
GGAACGAGGGCAAGTTGATAGAAGAGTTTGATGG	1.5	1.55	2.06	2.22	0.775	1.2	0.164	1.7
GCTATTAGTTGAAAGGGTAACCGAATGATTCTCG	0.907	0.593	0.407	1.01	0.952	0.527	0.212	-0.0669
TCTATTAGTTGATTAGGGCAACTGAAACAGCGGA	0.795	0.45	0.804	0.885	0.275	0.533	0.295	0.318
TCATAGAGGTAAACAGGTGAAAGTCCGTAAGTTA	0.716	0.649	0.356	1.07	1.1	0.843	-0.0526	-0.0713
GATAGAGGGTCAGCTAGAGGCCAGAGTATGGAAA	3.28	6.38	4.5	0.579	3.71	2.39	-0.103	0.387
CGAACTAAGTCAAGGACAGTGAATCTCCGCACGC	0.164	0.0358	0.274	0.417	-0.164	1.45	1.12	-0.0534
CGACCAAGGTCAAAGGTCAGTGAAGAGATGACGG	5.51	8.66	8.05	3.97	10.4	4.71	2.27	3.83
CGTCCAACGTCAGAGAGGTCAGTGAATGCCGAGT	3.88	2.75	3.06	0.53	2.32	2.39	0.645	1.67
ACTAGCAGGCCAGGTTTGGGTCACTCAAACAAAG	1.92	1.47	0.836	-0.798	0.628	2.11	0.999	-0.155
AGAATGATGTTAAGATCAGGGAAACAGAATACAT	-0.787	0.187	0.295	-0.58	0.00873	-0.153	-0.703	-0.555
GGAACAAGGGCAAGTTGATAGCAGAGTTTGATGG	1.92	1.5	2.02	1.47	0.773	1.14	0.372	1.27
TAGCCTAGATCATTGGGCCAGTATAGTACGCATC	-0.608	-0.554	-0.194	-0.443	-0.398	-0.832	-0.488	-0.283
ATCTCTAGGTAAGGCTCAGTTCAGTGAAGAACGC	0.805	0.0838	-0.0338	0.317	-0.0677	0.831	0.732	1.36
TGAATGACGTTATAAGATCAGGGAACGTTGCAAA	-0.513	0.43	0.292	-0.941	0.24	-0.021	-0.323	-0.203
TCTTGTAGATCAGCAGGTAAAGAAAGCTGGCCAA	-0.48	-0.342	-0.709	0.623	0.124	-0.108	-0.515	-0.431
ACTATTAGTTGAGACGAAGGCAACCGATAGGTTG	-0.559	-0.255	0.233	0.0754	-0.207	-0.702	-0.7	-0.261
GCTAGTTGGTGAGTAAAAGGTCACACACCGGTCG	4.97	4.87	4.37	0.235	5.35	3.48	1.6	1.57
CTCGAAAGGTCGGTTGCGGTGAGTATACGGATAA	1.91	2.44	2.59	1.06	2.06	3.27	-0.0628	0.294
AATACAGGGTCACTACGCCAGAGTAGGTACGAAT	3.19	5.26	4.83	3.03	5.7	3.5	1.33	3.21
CCTACTGGGCCACGAAAAGTCATTGATTCAGTGA	0.476	0.154	0.301	-0.296	-0.0607	-0.0481	-0.645	-0.412
TCATACAGGTAAAAGGTGAAAGTCGGTGTGGTAA	2.02	2.07	1.09	1.58	3.18	1.81	0.619	0.324
TGAATGAGGTTATAAGATCAGGGATCGTTGCAAA	-0.0683	1.33	0.782	0.362	2.09	1.68	0.0696	0.406
TCGAGTAGGTTAGGGGCATACAGAATGGCGTCGA	0.759	0.546	0.52	0.367	1	0.925	0.135	0.73
